Rows were chosen to be rich in hits. Some 6.2% of all compounds tested hit in one or more screens of this group.
ATXN viability – reduces viability in counter-screen for ATXN expression inhibitors | S2 cells (HEK-293 line with an ATXN2-luciferase reporter) viability, CellTiter-Fluor protease fluorescence, 24 h | Potency, µM (series often up to 56.7 µM), most hits filed as cytotoxic | actives 0.49% (n = 400,000) | AID 651635; further: nearly all actives have a fitted effect of over 40% in size
ATXN2 expr inh – ATXN2 expression inhibition; HEK-293 ATXN2-luciferase reporter, luminescence, 24 h; Potency, µM (series often up to 57 µM), inactives show at the top dose activity change, negative = inhibition, usual class: inhibitors; actives 0.72% (n = 360,000); further: on the % scale 0 is the no-effect control and ±100 the full control effect; nearly all actives have a fitted effect of over 55% in size
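qHTS (up to 57 uM final) was run with 24 h compound exposure of reporter cells at 37 °C. Each well was multiplexed: SteadyGlo luminescence measured ATXN2-luciferase expression after a fluorogenic Gly-Phe-AFC viability readout (25 uM final).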
KB-V1 cytotox – kills drug-selected multidrug resistant KB-V1 cells | KB-V1 MDR cells viability, CellTiter-Glo, 72 h | Potency, µM (titrated, usually from 46.1 µM), usual class: cytotoxic | actives 3.4% (n = 400,000) | AID 1347076; further: on the % scale 0 is the no-effect control and ±100 the full control effect; nearly all actives have a fitted effect of over 60% in size
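KB-V1 cells (P-gp-expressing MDR subline of KB-3-1) in phenol-red-free DMEM with 10% FBS were exposed to library compounds over a concentration series for 72 h at 37 degrees C. Viability read by CellTiter-Glo luminescence; concentration-effect curves fitted after normalization.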
KB-3-1 cytotox – KB-3-1 parental cell cytotoxicity; Potency, µM (doses to about 46.1 µM), usual class: cytotoxic; KB-3-1 viability, CellTiter-Glo ATP luminescence, 72 h; actives 1.4% (n = 400,000); further: on the % scale 0 is the no-effect control and ±100 the full control effect; nearly all actives have a fitted effect of over 60% in size
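Parental KB-3-1 viability, qHTS format: 72 h compound exposure, 37 °C; CellTiter-Glo; media-only wells and DMSO plates as controls; concentration-effect fits on corrected data.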
HT1080NT lethal – kills 2HG-producing HT-1080-NT fibrosarcoma cells; HT-1080-NT fibrosarcoma viability, CellTiter-Glo ATP luminescence, 48 h; Potency, µM (doses to about 46.1 µM), inactives show at the top dose activity, negative = less viability, hits mostly cytotoxic; actives 1.6% (n = 360,000);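 further: NT is the 2HG producing partner of a matched IDH1 knockdown line; 0% = DMSO-treated cells and -100% = media-only wells without cells; nearly all actives have a fitted effect of over 55% in size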
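Viability by CellTiter-Glo luminescence after 48 h compound exposure at 37C of HT-1080-NT cells (750/well, RPMI, 5% FBS). % activity scaled between DMSO wells and medium-only wells, then curve-fitted and categorized by curve class.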
HT1080 IDH1KD tx – HT-1080 IDH1 knockdown cell toxicity (counter line); actives 2% (n = 360,000); Potency, µM (doses to about 46.1 µM), without a hit: top-dose activity, negative = toxicity, hits mostly cytotoxic; HT-1080 IDH1 knockdown viability, ATP luminescence, 48 h;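 further: 0% = DMSO wells and -100% = cell-free medium wells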
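In this qHTS, HT-1080 cells depleted of IDH1 are exposed for 48 h at 37 °C to compound titrations. Toxicity is scored from CellTiter-Glo luminescence, with DMSO as full viability and medium alone as none.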
* = called active by the depositor; i = inactive; ? = inconclusive; . = no result given; ! = not confirmed by another sample; [ ] = another dose, or the depositor's remark. The call rests on the fitted dose curve; in most records, active means well fitted curve in the direction sought with a large enough effect; inconclusive means small, poorly fitted or top-dose-only effect, or another doubt; inactive means no such curve, though single readings can be large; an effect the other way counts as inactive or inconclusive. Potency means the concentration at half of the fitted maximal effect.

SMILES	ATXN viability	ATXN2 expr inh	KB-V1 cytotox	KB-3-1 cytotox	HT1080NT lethal	HT1080 IDH1KD tx
COC(=O)c1c(-c2ccc(C)cc2)csc1NC(=O)Cc1ccc(OC)c(OC)c1	i	-26%	2.6µM*	?	-1%	-2%
O=C1/C(=C\c2cccnc2)Sc2ccccc21	i	18%	i	i	?	?
CCC(=O)NCc1nc2ccccc2n1Cc1ccccc1F	i	1%	23µM*	i	2%	-5%
O=C(Nc1ccccc1C(=O)Nc1nnc(C(F)(F)F)s1)c1ccccc1	?	?	?	?	3.3µM*	4.6µM*
Nc1nc2ccccc2cc1C(=O)NCc1ccc(-c2ccccc2)cc1	.	.	2.6µM*	2.3µM*	?	1.3µM*
CC(=O)c1ccc(OCCCC(=O)Nc2ccc(Cl)c(S(=O)(=O)N3CCOCC3)c2)cc1	i	.	i	?	-5%	-17%
CC(=O)/C(N=Nc1cccc(C(F)(F)F)c1)=C(\C)O	i	-5%	i	i	14%	14%
Oc1ccc(Cl)cc1Nc1nc2ccccc2n2cnnc12	i	11%	?	i	.	.
COc1ccc(-c2cc(C(F)(F)F)nc(S(C)(=O)=O)n2)cc1	18µM*	?	?	?	18µM*	?
Cn1c(N2CCOCC2)c(/C=N/OC(=O)c2ccc(F)cc2)c2ccccc21	?	?	?	4.1µM*	2.8µM*	3.2µM*
Cc1cc(Nc2ccc(Br)c(C)c2)n2nc(-c3ccco3)nc2n1	.	.	?	i	.	.
CCOc1ccc(N2C(=O)CC(Sc3nnnn3-c3ccccc3)C2=O)cc1 (configuration not stated)	?	-7%	i	i	-28%	15µM*
COc1ccc(NC(=O)c2ccccc2NS(=O)(=O)c2ccc(CNC(C)=O)cc2)c(OC)c1	i	-6%	i	?	13µM*	?
Cc1cc(=O)oc2cc(OCC(=O)N3CCCC3)c(Cl)cc12	i	-10%	i	i	-3%	19%
Nc1nc2n[nH]nc2c(=O)[nH]1	?	7%	?	1.5µM*!	?	0.12µM*
CCOc1ncc(F)c(=O)[nH]1	i	-4%	.	.	.	.
CCn1c(SCC(=O)N(Cc2ccccc2)C2CCS(=O)(=O)C2)nc2ccccc2c1=O (configuration not stated)	i	2%	i	i	4%	0%
COc1cccc(C(=O)NC(=NCCc2c[nH]c3ccc(OC)cc23)Nc2nc(C)cc(C)n2)c1	i	-11%	23µM*	i	.	.
O=C(Nc1ccc2c(c1)OCCO2)c1cccc(S(=O)(=O)N2CCOCC2)c1	i	42%	21µM*	i	8%	0%
O=C(Nc1ccc(N2CCN(C(=O)c3ccccc3)CC2)cc1)c1ccc([N+](=O)[O-])o1	?	.	?	i	7.3µM*	?
O=C1c2cccc3c(Cl)ccc(c23)C(=O)N1O	i	7%	i	i	7.9µM*	-16%
COc1cccc(-n2nnnc2SCC(=O)Nc2ccccc2OC)c1	i	-8%	i	i	7%	1%
Cc1ccc2c(c1)c1c(n2CC2COC(C)(C)O2)C(=O)CCC1 (configuration not stated)	i	-1%	i	i	3%	4%
CSc1ccccc1NC(=O)CN(C)C(=O)c1c(C)nn(Cc2ccccc2)c1C	i	3%	21µM*	i	-2%	-8%
Cc1cccc(OCC(=O)NNc2c3ccccc3nc3ccccc23)c1	i	-16%	13µM*	i	-3%	?
SMILES	ATXN viability	ATXN2 expr inh	KB-V1 cytotox	KB-3-1 cytotox	HT1080NT lethal	HT1080 IDH1KD tx
O=C(CSc1ccccc1)N1CCN(S(=O)(=O)c2ccccc2)CC1	i	-1%	i	i	10%	-3%
O=c1c(Cl)c(Cl)cnn1Cc1nnc(-c2ccccc2Br)o1	.	?	?	i	12µM*	9.2µM*
CCSc1oc(-c2ccccc2)nc1S(=O)(=O)c1ccccc1	i	-7%	i	i	-3%	2%
CCc1nc2ccc(C(=O)Nc3ccc(NC(C)=O)cc3)cn2c1N(C)CCCc1ccccc1	?	?	i	i	0%	-21%
O=C(Nc1nnc(-c2ccncc2)s1)Nc1ccc(Cl)cc1Cl	.	.	i	i	.	.
COc1ccccc1CNc1nccn(-c2ccccc2)c1=O	i	32%	i	i	.	.
COc1cc(SC)ccc1C(=O)NNC(=O)c1cc(C)oc1C	?	-7%	?	?	8.2µM*	9.2µM*
COc1ccc(CC(N)c2csc(NC(=O)c3ccc(OC)cc3)n2)cc1 (configuration not stated)	i	-37%	i	i	?	-22%
Cc1cccc(N(C(=O)c2snc(C(N)=O)c2N)C(C(=O)NCc2ccccc2)c2ccncc2)c1 (configuration not stated)	?	?	i	18µM*	18µM*	?
Cc1ccc(OCC(=O)Nc2ccc3c(c2)nc(CCN2CCN(c4ccccn4)CC2)n3C)cc1	?	.	i	i	21µM*	21µM*
COc1cc2nccc(Oc3ccc(NC(=O)NC4CC4)c(Cl)c3)c2cc1C(N)=O	.	3.4µM*	.	.	.	.
N#Cc1nc(Cc2cccc3ccccc23)oc1NCC1CCCO1 (configuration not stated)	i	1%	16µM*	i	-11%	-19%
CC(C(=O)NC1CCCC1)n1c(C2CCCC2)nc2ccccc21 (configuration not stated)	.	.	?	i	2%	12%
COC(=O)Cn1c(=N)n(CCN2CCCCC2)c2ccccc21	i	-7%	i	i	10%	9%
C[C@@]12C(=O)Nc3ccccc3C(=O)N1[C@H]1c3cc(Br)ccc3OC[C@@H]1[C@@H]2c1ccccc1	i	-29%	i	?	?	5.8µM*
CCCC(CCC)=NNc1ccc(S(=O)(=O)Nc2ccccc2OC)cc1[N+](=O)[O-]	i	0%	12µM*	i	3%	4%
O=C(CSC1CN(C(c2ccccc2)c2ccccc2)C1)N/N=C/c1ccccc1	i	2%	i	i	?	23µM*

High-throughput results: PubChem BioAssay, National Center for Advancing Translational Sciences (NCATS)
